Publication PMC8769072, “Proteome‐scale mapping of binding sites in the unstructured regions of the human proteome” (Molecular Systems Biology, 2022)

target: CEP55 160-217, Q53EZ4
Sequence (Q53EZ4 160-217): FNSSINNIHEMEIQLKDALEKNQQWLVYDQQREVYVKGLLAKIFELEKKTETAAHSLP

Selected by phage display, active:
PPAAVYYAPAGPTSAQ [AKNA, Q7Z591] confidence 3
PPATSYAPSDVPSGVA [MALL, Q13021] confidence 2
DAKAPPTAAYAGAAPA [CEBPB, P17676] confidence 4
PPSADYSTPPHRTVPE [BAHD1, Q8TBE0] confidence 3
PQSPPASMYGSTGSLL [PSD, A5PKW4] confidence 2
PPFTDYRQPPLDYRQP [MAGI2, Q86UL8] confidence 3
AREPPADVWTPPARAS [TRIM25, Q14258] confidence 2
MAVGPPDAPVGGPLTF [INO80E, Q8NBZ0] confidence 2
GPPSLNYIPPVLQLSG [TEX14, Q8IWB6] confidence 2
PPSQSYGGGPAQVPLP [ANXA7, P20073] confidence 2
SNWSPLGPPSSPYGAA [MAML3, Q96JK9] confidence 2
WSYLMHFLFDHSNLGS [OR52I1, Q8NGK6] confidence 2

target: CALM1 2-149, P0DP23

Selected by phage display, active:
VTAGWTWPALRTLSSL [NFKBIE, O00221] confidence 2
AWKSLTDKVQEARSNA [KMT2A, Q03164] confidence 2
WPLLRKQLEGRLALPS [SPATA31A6, Q5VVP1] confidence 2
STWGTVKDSLKALSSA [SRARP, Q8NEQ6] confidence 2
KWPSLATLAATPISSS [AGAP7P, Q5VUJ5] confidence 3
PYPKWNSVFDQLTQVV [MAP2K4, P45985] confidence 3
EISNRWKLAQVQVQKD [EXOSC10, Q01780] confidence 2
AWSDVVGRRSSLLAAI [MFSD9, Q8NBP5] confidence 2
MAAWKSWTALRLAATV [TMX3, Q96JJ7] confidence 2
LWLALRETVYDPSLPA [DISP2, A7MBM2] confidence 3
SIPRSWPSAHSVSNIL [PAX1, P15863] confidence 2
EVAFGKEGLWKLLGGF [GNL3, Q9BVP2] confidence 2
WKTLKERESILKLLDG [TADA3, O75528] confidence 3
SFWLFRVSPTTFPFLY [ATP8B3, O60423] confidence 2
MMLSEQAQKWFPTHVQ [RAB11FIP2, Q7L804] confidence 2
DWSNLVDAAKAYEVQR [SIPA1L1, O43166] confidence 3
AVPSNASWEQAMKMVV [PRPF40B, Q6NWY9] confidence 2
WQRLQSNPHLKEGSVT [ACY1, Q03154] confidence 2
WNLLQQQTTTTSSKNL [KRT4, P19013] confidence 3
DRSWHQMVVRALSSQE [HSH2D, Q96JZ2] confidence 2
SISSQVSSAVMKSLLA [IL16, Q14005] confidence 2
GTHWRVLGLALLSVGV [CD3E, P07766] confidence 3
AQDFFQRWKQLSLPQQ [AP2A1, O95782] confidence 2
TNWTLLKSDMNKPHLI [TTLL6, Q8N841] confidence 2
GGLLHWERLLGGLGGE [NCKAP5L, Q9HCH0] confidence 2
LWPVLRSDAFSGLTAL [FIGN, Q5HY92] confidence 3
AWKTALLANVGTISAI [PERM1, Q5SV97] confidence 2

target: CRK 124-198, P46108
Sequence (P46108 124-198): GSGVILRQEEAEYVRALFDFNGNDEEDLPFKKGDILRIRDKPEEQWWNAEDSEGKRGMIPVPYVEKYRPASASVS

Selected by phage display, active:
LSIPVTSEPPALPPKP [DOCK4, Q8N1I0] confidence 2
PPPLPPKPRISSYPED [MAP4K5, Q9Y4K4] confidence 2
NLPPPLPPKKYAITSV [USP53, Q70EK8] confidence 2
QVPSLPLKDSQELTAS [ZKSCAN5, Q9Y2L8] confidence 4
PTPVLMNQPPQIAPKR [EIF4G1, Q04637] confidence 3
PALPSKLLSSGSAKAD [IL17RD, Q8NFM7] confidence 3
APSLPGKGSGASVALM [ZNF469, Q96JG9] confidence 3
PPVPPKSEAVREEARL [GAREM1, Q9H706] confidence 4
LSETVTKPPLPQKNTA [NSUN7, Q8NE18] confidence 3
TNLPDVPNKSAPSPTS [ZNF462, Q96JM2] confidence 2
NSTSRPTLPVKSLAQR [SZRD1, Q7Z422] confidence 2
KEPPAKVPEVPKKIVV [TTN, Q8WZ42] confidence 3

target: CLTC 1-364, Q00610
Sequence (Q00610 1-364): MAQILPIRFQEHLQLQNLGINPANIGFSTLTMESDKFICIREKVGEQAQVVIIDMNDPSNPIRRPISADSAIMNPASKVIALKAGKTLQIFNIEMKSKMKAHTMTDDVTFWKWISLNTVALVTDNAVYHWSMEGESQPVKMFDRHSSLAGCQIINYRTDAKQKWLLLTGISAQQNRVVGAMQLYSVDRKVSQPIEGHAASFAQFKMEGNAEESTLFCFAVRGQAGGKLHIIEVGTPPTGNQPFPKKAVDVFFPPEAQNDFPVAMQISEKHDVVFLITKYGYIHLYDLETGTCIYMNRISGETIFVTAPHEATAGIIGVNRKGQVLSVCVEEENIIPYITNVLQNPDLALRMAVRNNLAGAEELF

Selected by phage display, active:
LPLIDFADTPEAHVAV [GTSE1, Q9NYZ3] confidence 3
SADLIQFEERPQEPSE [MARF1, Q9Y4F3] confidence 3
GQVQVADLLGINGTGE [CCDC141, Q6ZP82] confidence 2
EHNLITWTDGPPPVQF [MAU2, Q9Y6X3] confidence 4
DLLSGDLIFLGSDSHP [GJB5, O95377] confidence 3
ANTLPVSGNLIDLYGN [MITF, O75030] confidence 3
PVSSLAEPDLINFMDF [DENND4C, Q5VZ89] confidence 2
VGSLIDFGPEAPTSSP [KIAA0513, O60268] confidence 3
SLISWDEPGVDFYSKP [PIK3C2B, O00750] confidence 4
GLLLMEEEGHSDLISF [TMEM94, Q12767] confidence 4

target: AP2B1 700-937, P63010
Sequence (P63010 700-937): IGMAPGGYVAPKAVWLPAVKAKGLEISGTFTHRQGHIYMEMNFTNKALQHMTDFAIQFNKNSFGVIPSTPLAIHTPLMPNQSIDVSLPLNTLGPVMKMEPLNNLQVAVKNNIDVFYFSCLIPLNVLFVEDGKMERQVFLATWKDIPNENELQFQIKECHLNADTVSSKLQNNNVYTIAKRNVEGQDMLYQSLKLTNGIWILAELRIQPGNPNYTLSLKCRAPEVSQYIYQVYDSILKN

Selected by phage display, active:
MQIPQAPWPVVWAVLQ [PDCD1, Q15116] confidence 4
